# Results reported in PubChem BioAssay AID463208 (Broad Institute, 2010).
# Unmarked numbers belong to inactive results. Calls of active or inactive are those of the source.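 How the source made its calls: active means AC50 at most tenfold above the top tested concentration; inconclusive means flat fit with 30 to 70% activity, or a poor fit; inactive means AC50 over tenfold above the top dose.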
# Assay: yeast HDAC inhibitors, dose response, mechanism study for Sdo1 growth activator project, cell lysate, fluorescence, yeast nuclear extract (AID 463208)
# Settings: yeast nuclear extract HDAC activity, fluorogenic substrate
row,SMILES,AC50
1,CC(/C=C/C(=O)NO)=C\[C@@H](C)C(=O)c1ccc(N(C)C)cc1,< 0.00075 µM (active)
2,O=C(COC(=O)Cc1cccs1)Nc1ccccc1,> 50 µM
3,CCOc1cccc(C(=O)NC(=S)NCc2cccnc2)c1,> 50 µM
4,O=C(Nc1cccc(Cl)c1)c1ccc(NCC2CCCO2)c([N+](=O)[O-])c1 (configuration not stated),> 50 µM
5,O=C(CCSc1nc(-c2ccco2)cc(C(F)(F)F)n1)NCCc1cccs1,> 50 µM
6,COc1ccc(-c2c(C)sc(NC(=O)c3ccnn3C)c2C#N)cc1,> 50 µM
7,Cc1sc(NC(=O)c2ccnn2C)c(C#N)c1-c1ccc(F)cc1,> 50 µM
8,Cc1sc(NC(=O)c2ccnn2C)c(C#N)c1-c1ccccc1,> 50 µM
9,Cc1nn(Cc2ccc(Cl)cc2)c(C)c1NC(=O)CSc1n[nH]c(C)c1[N+](=O)[O-],> 50 µM
10,CC(C)C(C(=O)Nc1cccnc1)N1C(=O)c2ccccc2C1=O (configuration not stated),> 50 µM
11,CC(C(=O)Nc1cccnc1)N1Cc2ccccc2C1=O (configuration not stated),> 50 µM
12,COc1ccc(-c2nc3ccccc3o2)cc1NC(=O)c1ccc(Br)o1,> 50 µM
13,CC(=O)N(C1=C(Cl)C(=O)c2ccccc2C1=O)C1CCCCC1,> 50 µM
14,Cc1c(/C=N/NC(=O)c2ccc(F)cc2)cnn1C,> 50 µM
15,CCOC(=O)/C=C1\SCC(=O)N1CC(=O)NC12CC3CC(CC(C3)C1)C2,> 50 µM
16,O=C(CSc1nc(-c2cccs2)cc(C(F)(F)F)n1)NCc1ccco1,> 50 µM
17,Cc1ccc(Cn2c(Sc3ncccn3)nc3c2c(=O)[nH]c(=O)n3C)cc1,> 50 µM
18,CC(C(=O)Nc1cccnc1)N1C(=O)c2ccccc2C1=O (configuration not stated),> 50 µM
19,CCSc1nnc([C@H](CCSC)NC(=O)OC(C)(C)C)o1,> 50 µM
20,COc1ccc(OCC(O)Cn2c(Nc3ccccc3)nc3c2c(=O)n(C)c(=O)n3C)cc1 (configuration not stated),> 50 µM
21,CSCC[C@H](NC(=O)OC(C)(C)C)c1nnc(SCC(N)=O)o1,> 50 µM
22,CCOC(=O)/C=C1\SCC(=O)N1CC(=O)NC1CCCCC1,> 50 µM
